Results on 26 compounds are retold here after PubChem BioAssay AID720697 (Broad Institute, 2013).

Results with a measured potency or affinity are listed apart. Results filed as inconclusive are left out. The source made the active and inactive calls.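 Rule for the calls: active = signal loss with fitted half-maximal concentration at or below twice the top valid tested dose in every test run; inconclusive = runs disagree, flat 30 to 70% signal loss, or poor fit; inactive = all runs flat, opposite direction, or potency beyond limit.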

The assay in a line: HEK293T cytotoxicity, dose response, cytotoxicity control for miR-122 modulator project, cell-based, inhibitor set, cherry-pick, set 2 (AID 720697). To be noted: HEK293T viability, CellTiter-Glo luminescence, 48 h; series mostly up to 26 µM.
In the case of `Cc1cc(CN(C)C(=O)c2cc(COc3ccc4ncccc4c3)on2)on1`, the call was inactive.
To `CN1C(=O)c2cc(NC(=O)c3cccs3)ccc2OC[C@@H]2O[C@@H](CC(=O)NCCN3CCCCC3)CC[C@@H]21` belongs “inactive”.
To `COCC(=O)Nc1ccc2c(c1)C(=O)N(C)[C@@H]1CC[C@H](CC(=O)NCc3ccccc3F)O[C@H]1CO2` belongs “inactive”; to `COC(=O)C[C@H]1CC[C@@H]2[C@@H](COc3ccc(NC(=O)c4cscn4)cc3C(=O)N2C)O1`, “inactive”; to `NC(=O)c1cn(-c2ccccc2)nc1-c1cc2ccccc2oc1=O`, “inactive”.
With `CO[C@H]1CN(C)C(=O)c2ccc(NS(C)(=O)=O)cc2OC[C@H](C)N(C(=O)CN(C)C)C[C@H]1C` the entry was “inactive”; with `COc1cccc(COc2cc3ccccc3nc2C)c1`, “inactive”.
Take `CN1C(=O)c2cc(NC(=O)c3ccc(F)cc3)ccc2OC[C@@H]2O[C@@H](CC(=O)O)CC[C@@H]21`: the compound was called inactive.
With `C[C@@H]1CN([C@H](C)CO)C(=O)c2cc(-c3cccc(C#N)c3)cnc2O[C@H]1CN(C)C(=O)C1CCC1` the entry was “inactive”; with `C[C@H](CO)N1C[C@H](C)[C@@H](CN(C)Cc2ccc(C(F)(F)F)cc2)Oc2ccc(NS(=O)(=O)c3ccc(Cl)cc3)cc2CC1=O`, “inactive”.
Take `C[C@H]1CN([C@@H](C)CO)S(=O)(=O)c2ccc(C#CC3CCCCC3)cc2O[C@@H]1CN(C)C`: the compound was classed as inactive.
To `C[C@@H]1CN([C@H](C)CO)S(=O)(=O)c2ccc(C3=CCCC3)cc2O[C@@H]1CN(C)C(=O)c1cnccn1` belongs “inactive”; to `CC(=O)Nc1ccc2c(c1)C(=O)N(C)[C@H]1CC[C@H](CC(=O)NC3CCCCC3)O[C@@H]1CO2`, “inactive”; to `Fc1ccc(CN2CCN(c3ncnc4scc(-c5ccc(F)cc5)c34)CC2)cc1`, “inactive”.
With `COc1cccc(CNC(=O)C[C@H]2CC[C@@H]3[C@@H](COc4ccc(NC(C)=O)cc4C(=O)N3C)O2)c1` the entry was “inactive”.
To `COCC(=O)N1C[C@H]2[C@@H](c3ccccc31)[C@H](CO)N2C(=O)Nc1ccccc1Cl` belongs “inactive”; to `CC(C)CC#Cc1ccc([C@H]2[C@@H](CO)N3CCCCN(S(=O)(=O)Cc4ccccc4)C[C@H]23)cc1`, “inactive”.
On to `Cc1cc(C(F)F)n2ncc(C(=O)NCCc3ccccc3Cl)c2n1`, for which the call was inactive.
For the compound `Cc1cc(C)c2c(c1)/C(=C/C(=O)c1ccc(Br)s1)C(=O)N2`, the call was inactive.
For `CNC(=O)C[C@@H]1CC[C@@H]2[C@H](COc3ccc(NC(=O)NC(C)C)cc3C(=O)N2C)O1`, the compound was called inactive.
With `CO[C@@H]1CN(C)C(=O)c2ccc(NC(=O)c3ccc(Oc4ccccc4)cc3)cc2OC[C@H](C)NC[C@H]1C` the entry was “inactive”; with `CNC(=O)C[C@@H]1CC[C@@H]2[C@@H](COc3ccc(NC(=O)c4cccc(OC)c4)cc3C(=O)N2C)O1`, “inactive”.
With `O=CN1CCN(C(=O)c2ccccc2F)CC1` the entry was “inactive”.
`C[C@@H]1CN([C@@H](C)CO)C(=O)Cc2cc(NC(=O)C3CCCCC3)ccc2O[C@H]1CN(C)Cc1ccc(-c2ccccc2)cc1`: the compound was classed as inactive.
In the case of `CC(=O)N(C)C[C@@H]1[C@@H](c2ccc(-c3cccc(C#N)c3)cc2)[C@H](CO)N1C(C)=O`, the result was inactive.
To `CO[C@H]1CN(C)C(=O)c2cc(NC(C)=O)ccc2OC[C@@H](C)N(C(=O)CC2CC2)C[C@H]1C` belongs “inactive”.
